# Measured values from PubChem BioAssay.
# The source made the active and inactive calls.
# Assays:
# [1] = E. coli DRC41 culture turbidity changes, primary screen, E. coli filamentation inducer project, strain DRC41, OD650, 48 h (AID 1152);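 also: E. coli MC1000 strain DRC41 lacking acrAB efflux pump and sulA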; details: E. coli DRC41 (acrAB sulA), higher = more signal, called active from +8 up or from −8 down
# [2] = small-molecule binders of probe aLefty1, primary screen, biochemical, small-molecule microarray, 635/667 nm fluorescence (AID 1153); details: higher = more signal;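 also: score merges spot fluorescence with signal-to-noise ratio from the scanned slide images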
# [3] = PSAC antagonists in infected red cells, primary screen, cell-based, P. falciparum Indochina, OD700, 1 h (AID 1154); details: P. falciparum Indochina infected RBC osmotic lysis, higher = more signal, called active from +8 up or from −8 down
# [4] = PSAC antagonists in infected red cells, primary screen, cell-based, P. falciparum Indochina, OD700, 2 h (AID 1155);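 also: lysis reports solute entry through the parasite surface anion channel PSAC; channel blockers reduce lysis of infected cells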; details: P. falciparum Indochina infected erythrocytes, osmotic lysis OD700; higher = more signal, called active from +8 up or from −8 down
# [5] = osmotic lysis modulators in infected erythrocytes, primary screen, PSAC antagonist project, cell-based, P. falciparum Indochina, OD700, 3 h (AID 1156); details: higher = more signal, called active from +8 up or from −8 down
# [6] = PSAC antagonists in infected red cells, primary screen, cell-based, P. falciparum Indochina, OD700, 18 h (AID 1157); details: P. falciparum Indochina infected erythrocytes, osmotic lysis OD700, 18 h; higher = more signal, called active from +8 up or from −8 down
# [7] = modulators of S6 phosphorylation in cells, primary screen, cell-based, A549, cytoblot, luminescence, serum-stimulated (AID 1158); details: A549 phospho-S6 cytoblot, 5 h, higher = more signal;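 also: serum-stimulated A549 lung adenocarcinoma cells; signal is phosphorylated S6 detected by cytoblot immunostaining with HRP secondary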
# [8] = molecular target: NADPH oxidase 2 (Homo sapiens) (UniProt P04839); assay: NOX2-dependent H2O2 signal modulators, primary screen, NOX inhibitor project, cell-based, HEK293-NOX2, PMA-stimulated, Amplex Red fluorescence (AID 1159); details: 45 min, higher = more signal, called active from +8 up or from −8 down; also: test concentration not given here
# [9] = molecular target: NADPH oxidase 4 (Homo sapiens) (UniProt Q9NPH5); assay: NOX4-dependent H2O2 signal modulators, primary screen, NOX inhibitor project, cell-based, HEK293-NOX4, tetracycline-induced, Amplex Red fluorescence (AID 1160); details: 45 min, higher = more signal, called active from +8 up or from −8 down
# [10] = molecular target: NADPH oxidase 5 (Homo sapiens) (UniProt Q96PH1); assay: NOX5-dependent H2O2 signal modulators, primary screen, NOX inhibitor project, cell-based, HEK293-NOX5, Amplex Red fluorescence (AID 1161); details: HEK293-NOX5, ionomycin, 45 min, higher = more signal
# Sequence of NADPH oxidase 5 (Homo sapiens) (Q96PH1 whole entry, looked up): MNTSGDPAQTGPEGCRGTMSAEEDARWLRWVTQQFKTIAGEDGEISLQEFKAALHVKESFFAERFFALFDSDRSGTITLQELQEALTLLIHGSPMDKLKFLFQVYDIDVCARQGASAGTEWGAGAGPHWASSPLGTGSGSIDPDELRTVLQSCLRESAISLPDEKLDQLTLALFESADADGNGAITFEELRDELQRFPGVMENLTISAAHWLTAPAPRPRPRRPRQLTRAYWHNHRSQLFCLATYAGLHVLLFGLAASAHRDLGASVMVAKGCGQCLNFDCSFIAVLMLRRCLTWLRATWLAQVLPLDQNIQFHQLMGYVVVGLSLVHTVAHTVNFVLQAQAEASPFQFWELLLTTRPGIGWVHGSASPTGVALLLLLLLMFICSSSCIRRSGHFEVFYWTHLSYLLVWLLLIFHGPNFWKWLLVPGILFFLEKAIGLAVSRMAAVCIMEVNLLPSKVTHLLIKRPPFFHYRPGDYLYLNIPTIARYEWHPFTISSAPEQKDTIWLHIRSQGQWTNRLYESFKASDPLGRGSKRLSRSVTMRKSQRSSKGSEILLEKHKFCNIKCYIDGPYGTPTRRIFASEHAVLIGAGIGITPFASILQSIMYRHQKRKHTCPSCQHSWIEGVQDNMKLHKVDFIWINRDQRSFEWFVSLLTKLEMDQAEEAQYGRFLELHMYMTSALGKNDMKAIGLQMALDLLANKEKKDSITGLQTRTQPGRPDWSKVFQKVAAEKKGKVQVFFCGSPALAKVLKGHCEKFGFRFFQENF
# Sequence of NADPH oxidase 2 (Homo sapiens) (P04839 whole entry, looked up): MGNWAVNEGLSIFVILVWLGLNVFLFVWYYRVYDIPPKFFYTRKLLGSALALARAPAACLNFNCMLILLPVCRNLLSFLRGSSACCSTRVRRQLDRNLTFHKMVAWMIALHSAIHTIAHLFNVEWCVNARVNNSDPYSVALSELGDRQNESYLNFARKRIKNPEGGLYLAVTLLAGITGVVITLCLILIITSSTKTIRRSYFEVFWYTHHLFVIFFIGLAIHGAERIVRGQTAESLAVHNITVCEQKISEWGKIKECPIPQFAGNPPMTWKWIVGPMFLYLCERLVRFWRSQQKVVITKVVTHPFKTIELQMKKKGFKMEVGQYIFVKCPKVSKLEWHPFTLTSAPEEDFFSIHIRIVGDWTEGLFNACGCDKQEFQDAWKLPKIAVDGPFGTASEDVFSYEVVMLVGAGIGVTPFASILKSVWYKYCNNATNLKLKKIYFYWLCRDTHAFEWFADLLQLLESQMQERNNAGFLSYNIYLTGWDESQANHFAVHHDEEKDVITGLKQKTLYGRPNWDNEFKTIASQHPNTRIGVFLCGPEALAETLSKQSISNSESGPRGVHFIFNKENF
# Sequence of NADPH oxidase 4 (Homo sapiens) (Q9NPH5 whole entry, looked up): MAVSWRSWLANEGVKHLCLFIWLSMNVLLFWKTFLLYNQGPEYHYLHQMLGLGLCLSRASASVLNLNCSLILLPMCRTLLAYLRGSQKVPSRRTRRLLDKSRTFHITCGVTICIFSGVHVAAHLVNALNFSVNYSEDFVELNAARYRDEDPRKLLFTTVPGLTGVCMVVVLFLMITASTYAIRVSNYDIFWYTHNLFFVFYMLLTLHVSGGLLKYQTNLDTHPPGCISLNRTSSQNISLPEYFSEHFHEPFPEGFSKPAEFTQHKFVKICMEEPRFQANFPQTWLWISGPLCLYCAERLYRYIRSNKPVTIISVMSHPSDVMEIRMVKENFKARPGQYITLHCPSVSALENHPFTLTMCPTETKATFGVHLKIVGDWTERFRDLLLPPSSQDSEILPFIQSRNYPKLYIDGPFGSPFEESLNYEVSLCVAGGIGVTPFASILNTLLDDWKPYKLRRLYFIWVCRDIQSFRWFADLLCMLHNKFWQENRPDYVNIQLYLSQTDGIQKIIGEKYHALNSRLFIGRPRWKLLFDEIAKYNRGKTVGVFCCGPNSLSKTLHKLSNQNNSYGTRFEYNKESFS
Compound,z-score [1],composite z-score [2],z-score [3],z-score [4],z-score [5],z-score [6],z-score [7],z-score [8],z-score [9],z-score [10]
CCOC(=O)C1=CC[C@@H](c2ccccc2)N(S(=O)(=O)c2ccc(C)cc2)[C@H]1c1ccc(C#N)cc1,-1.38 (inactive),0.161,1.92 (inactive),0.858 (inactive),0.224 (inactive),0.705 (inactive),-0.882,0.428 (inactive),-1.1 (inactive),0.0836
COCC1C2CC[C@H]3C(OCc4ccc(F)cc4C(F)(F)F)OC[C@]4(C)[C@H]3C2=C(CN4C(=O)OC(C)(C)C)[C@H](C)C1COC (stereo not given in full),-1.06 (inactive),0.891,2.63 (inactive),-0.298 (inactive),0.16 (inactive),-0.998 (inactive),2.03,-0.834 (inactive),-0.934 (inactive),-3.41
COCCOC(=O)N1C(=O)[C@@]2(c3cc(C#CC4=CCCCC4)ccc31)[C@H](c1ccc(OCCO)cc1)N1[C@H](c3ccccc3)[C@H](c3ccccc3)OC(=O)[C@H]1[C@@H]2C(=O)Nc1nc2ccccc2s1,2.88 (inactive),0.114,2.35 (inactive),0.922 (inactive),-0.419 (inactive),1.83 (inactive),1.24,0.821 (inactive),0.824 (inactive),1.35
CCOC(=O)C[C@H]1[C@H](OC(=O)c2ccccc2-c2ccccc2)[C@@H](NC(=O)c2ccc(-c3ccccc3)cc2)c2cc(OCCCO)ccc2N1C(=O)c1ccccc1,0.657 (inactive),0.0121,0.568 (inactive),0.135 (inactive),1.02 (inactive),0.157 (inactive),1.1,0.35 (inactive),0.169 (inactive),1.46
COC(=O)[C@@]1(Cc2ccc(F)cc2)[C@H]2c3cc(C(=O)N(C)C)n(CCc4c[nH]c5ccc(OC)cc45)c3C[C@H]2CN1C(=O)c1ccccc1,-1.77 (inactive),0.441,6.52 (inactive),0.1 (inactive),1.24 (inactive),-0.975 (inactive),1.87,-3.45 (inactive),-3.18 (inactive),-5.53
COc1ccccc1CN1C(=O)c2ccccc2[C@](Cc2ccccc2I)(C(=O)NCc2ccccc2)[C@@H]1c1ccc(CO)cc1,-0.0738 (inactive),0.183,2.14 (inactive),-0.0098 (inactive),0.826 (inactive),-0.308 (inactive),-0.266,0.102 (inactive),0.377 (inactive),1.34
C=CC[C@@]1(C(=O)NCc2ccccc2)N=C(c2ccc(OCCCO)cc2)O[C@@H]1c1ccccc1CN=[N+]=[N-],-1.52 (inactive),0.791,24 (active),8.62 (active),2.14 (inactive),1.15 (inactive),-0.387,-1.15 (inactive),-0.499 (inactive),0.694
C=CCCN(CC#C[C@H]1Oc2ccccc2S(=O)(=O)N2CCC[C@@H]12)S(=O)(=O)c1ccc(C)cc1,-1.88 (inactive),0.0443,3.75 (inactive),0.451 (inactive),0.123 (inactive),0.182 (inactive),-0.23,0.744 (inactive),-1.54 (inactive),-0.909
COC(=O)[C@@]1(Cc2ccc(OC)cc2)[C@H]2c3cc(C(=O)N4CCCC4)n(CCN4CCOCC4)c3C[C@H]2CN1C(=O)c1ccccc1,-0.861 (inactive),2.2,0.32 (inactive),-0.288 (inactive),0.366 (inactive),0.225 (inactive),-0.286,0.99 (inactive),-0.245 (inactive),-3.66
CCCC[C@@H]1C[C@H]1[C@@H](NC(=O)c1ccccc1)c1ccc(-c2ccccc2)cc1,-1.66 (inactive),0.212,11.5 (active),1.95 (inactive),1.57 (inactive),1.16 (inactive),0.319,-1.68 (inactive),-2.79 (inactive),0.666
O=C1O[C@H](c2ccccc2)[C@H](c2ccccc2)N2[C@H]1[C@@H](C(=O)N1CCCCCCC1)[C@]1(C(=O)Nc3ccc(C#CC4=CCCCC4)cc31)[C@H]2c1ccc(O)cc1,-0.306 (inactive),3.07,0.123 (inactive),-0.131 (inactive),0.0311 (inactive),0.482 (inactive),-0.0408,0.855 (inactive),0.494 (inactive),0.322
C=CCC(OC(C)=O)[C@@H]1[C@@H](N(Cc2ccc(-c3cccc(C(F)(F)F)c3)o2)C(=O)Cc2ccc(OC)cc2)c2cc(OCCCO)ccc2N1C(=O)Cc1ccc(OC)cc1 (stereo not given in full),1.12 (inactive),-0.0547,1.66 (inactive),-0.139 (inactive),0.777 (inactive),-0.176 (inactive),1.37,-2.27 (inactive),-1.82 (inactive),-1.89
O=C(NCC(F)(F)F)[C@@H]1c2ccccc2C(=O)N(Cc2ccccc2)[C@H]1c1ccc(CO)cc1,0.467 (inactive),-0.147,0.878 (inactive),-0.453 (inactive),0.239 (inactive),-0.406 (inactive),-0.325,-0.489 (inactive),0.597 (inactive),-0.601
COc1ccc(CCNC(=O)[C@@]2(C)c3ccccc3C(=O)N(Cc3ccccc3)[C@H]2c2ccc(CO)cc2)cc1,1.09 (inactive),0.187,6.03 (inactive),0.219 (inactive),0.474 (inactive),-0.73 (inactive),2.24,-3.58 (inactive),-3.9 (inactive),-4.78
Cn1c2c(c3ccccc31)C(=O)C1NC2C=CC1(C)C(=O)OCc1ccccc1 (stereo not given),-1.14 (inactive),0.125,0.395 (inactive),0.896 (inactive),0.808 (inactive),0.484 (inactive),-0.495,-0.343 (inactive),-1.52 (inactive),1.31
CO[C@H]1O[C@H](CO)[C@@H](OC(=O)Nc2ccc3c(c2)OCO3)[C@H](OC(=O)Nc2ccc3c(c2)OCO3)[C@H]1OC(=O)Nc1ccc2c(c1)OCO2,0.164 (inactive),0.457,6.86 (inactive),1.04 (inactive),0.608 (inactive),0.519 (inactive),-0.489,-1.44 (inactive),-0.847 (inactive),-1.69
CCCCC(=O)N(Cc1ccccc1F)[C@@H]1CC(C(=O)NCCO)=C[C@H](Oc2c(I)cc(CO)cc2OC)[C@H]1O,0.381 (inactive),0.298,5.42 (inactive),3.13 (inactive),2.17 (inactive),1.48 (inactive),0.245,1.27 (inactive),0.438 (inactive),-3.95
CCCC[C@H]1C[C@@H]1[C@@H]1N(P(=O)(c2ccccc2)c2ccccc2)[C@](CO)(c2ccccc2)CC12CC2,-2.52 (inactive),0.394,4.95 (inactive),0.761 (inactive),2.01 (inactive),0.985 (inactive),0.353,-0.339 (inactive),1.08 (inactive),-2.29
O=C1O[C@H](c2ccccc2)[C@H](c2ccccc2)N2[C@H]1[C@@H](C(=O)NC[C@H](O)c1ccccc1)[C@]1(C(=O)Nc3ccc(C#CC4(O)CCCCCC4)cc31)[C@H]2c1ccccc1OCCO,0.0511 (inactive),0.701,3.8 (inactive),2.21 (inactive),-0.957 (inactive),2.07 (inactive),-0.0056,0.65 (inactive),0.267 (inactive),1.39
CO[C@H]1O[C@H](CO)[C@@H](OC(=O)Nc2ccc(C(F)(F)F)cc2)[C@H](OC(=O)Nc2ccccc2)[C@@H]1OC(=O)Nc1ccccc1,-0.744 (inactive),-0.407,7.34 (inactive),1.01 (inactive),-0.886 (inactive),0.863 (inactive),-0.143,0.179 (inactive),-0.513 (inactive),-0.468
COC(=O)[C@@]1(Cc2ccccc2)[C@H]2c3cc(C(=O)N(C)C)n(Cc4ccccc4)c3C[C@H]2CN1C(=O)c1ccccc1,-1.39 (inactive),0.177,1.54 (inactive),0.488 (inactive),0.775 (inactive),0.667 (inactive),-0.608,0.543 (inactive),-0.0416 (inactive),-0.0705
Oc1ccc2cc[n+](Cc3cccc(OC(F)(F)F)c3)cc2c1,0.444 (inactive),-0.606,0.0313 (inactive),-0.0655 (inactive),0.621 (inactive),-0.236 (inactive),-0.522,-1.93 (inactive),-0.554 (inactive),-0.3
C=CCN1C(=O)[C@]2(Cc3ccccc31)N=C(c1ccc(OCCCO)cc1)O[C@@H]2c1ccccc1,-3.11 (inactive),0.165,26 (active),19.4 (active),1.09 (inactive),3.1 (inactive),0.253,-1.42 (inactive),0.273 (inactive),-0.785
C=CCC(OC(C)=O)[C@@H]1[C@@H](N(Cc2ccc(-c3ccccc3)cc2)C(=O)c2ccc(C)cc2)c2cc(OCCCO)ccc2N1C(=O)c1ccc2ccccc2n1 (stereo not given in full),2.95 (inactive),0.175,0.225 (inactive),-0.883 (inactive),-1.19 (inactive),-1.06 (inactive),1.56,-0.0121 (inactive),0.729 (inactive),1.92
O=C1C2C=CC(C(O)C3CC=CCC3)N(n3cnnc3)C2C(=O)N1Cc1ccccc1 (stereo not given),-1.37 (inactive),0.0455,1.36 (inactive),0.585 (inactive),0.576 (inactive),0.388 (inactive),-0.792,-0.621 (inactive),-1.61 (inactive),-1.34
